The whole screen tested about 580,000 compounds, of which about 6,100 (1.1%) were called active. Inconclusive results (about 15%) are left out. Calls come from the whole dose curve; as a rule, active = well fitted inhibition curve with a large enough effect; inconclusive = small, poorly fitted or top-dose-only effect, or another doubt; inactive = no such curve, though single readings can be large or run the other way. The entries come from a sample that favours actives as a whole. A call without a number means that no potency is given here.
Potency is the fitted concentration of half-maximal effect.

Sequence of Polyunsaturated fatty acid lipoxygenase ALOX12 (Homo sapiens) (P18054 whole entry, looked up): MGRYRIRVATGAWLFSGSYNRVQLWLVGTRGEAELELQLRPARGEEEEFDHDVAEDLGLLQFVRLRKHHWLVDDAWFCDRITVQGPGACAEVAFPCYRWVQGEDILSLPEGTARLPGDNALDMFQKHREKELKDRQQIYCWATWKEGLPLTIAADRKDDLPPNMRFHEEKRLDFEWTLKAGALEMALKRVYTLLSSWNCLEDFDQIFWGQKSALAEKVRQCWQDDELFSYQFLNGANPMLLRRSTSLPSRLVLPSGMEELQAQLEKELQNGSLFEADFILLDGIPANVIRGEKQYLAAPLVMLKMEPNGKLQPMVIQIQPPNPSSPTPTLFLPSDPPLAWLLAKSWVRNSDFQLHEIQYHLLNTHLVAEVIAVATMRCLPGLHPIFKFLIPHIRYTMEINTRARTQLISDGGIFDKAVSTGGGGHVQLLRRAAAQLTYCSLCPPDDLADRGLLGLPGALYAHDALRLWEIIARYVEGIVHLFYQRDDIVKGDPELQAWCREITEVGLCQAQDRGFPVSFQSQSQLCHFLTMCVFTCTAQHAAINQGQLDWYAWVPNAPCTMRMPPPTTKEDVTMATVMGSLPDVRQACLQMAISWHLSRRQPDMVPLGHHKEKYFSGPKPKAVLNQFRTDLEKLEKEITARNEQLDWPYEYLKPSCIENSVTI

The test has as its target Polyunsaturated fatty acid lipoxygenase ALOX12 (Homo sapiens) (UniProt P18054). Description: Primary qHTS assay for inhibitors of human arachidonate 12S-lipoxygenase (ALOX12): Round 2. The conditions noted are these: purified 12hLO, xylenol orange hydroperoxide absorbance; series mostly up to 108 µM. The source says: Assay Provider: Theodore R. Holman Ph.D. University of California, Santa Cruz, California Human lipoxygenase 12hLO is a member of the closely related lipoxygenase family of enzymes which catalyze the site-specific oxidation of arachidonic acid to various hormone precursor molecules and as such is a candidate for drug development in a variety of disease areas, such as cancer and inflammation. Inhibition of 12hLO activity was screened by utilizing arachidonic acid as a substrate. The extent of hydroperoxide product formation was measured by a secondary chromogenic reaction in which xylenol orange (XO, Sigma-Aldrich, cat. number 39,818-7) reacts with the ferric ions produced from the reaction between the hydroperoxide and ferrous ions. The Fe (III)-XO complex is characterized with red-shifted absorbance at 560 nm. A purified preparation of human 12hLO was supplied by Dr. Holman laboratory, University of California, Santa Cruz.
PROTOCOL TABLE SEQUENCE No. (e.g., 1, 2, 3, etc.); […] (e.g., Cells, Incubation, Reagent, etc.); VALUE; DESCRIPTION 1; Enzyme; 3 uL; 150 nM 12hLO enzyme solution dispensed in 1536-well Greiner black, clear bottom plates. 2; Compound; 23 nL; compounds and controls were added. 3; Incubate; 15 min; room temperature. 4; Substrate; 1 uL; 40 uM arachidonic acid (final concentration). 5; Incubate; 30 min; room temperature. 6; Reagent; 4 uL; Fe-XO solution was added to each well. 7; Incubation; 30 min; room temperature 8; Detector; absorbance; Read 1 at 405 nm absorbance using ViewLux (Perkin-Elmer) CCD imager. 9; Detector; absorbance; Read 2 at 573 nm absorbance using ViewLux (Perkin-Elmer) CCD imager. NOTES (numbers refer to sequence above) 1; 150 nM 12hLO (final concentration) in buffer solution (25 mM Hepes, 0.01% Triton X-100, pH 7.0) was dispensed in columns 1, 2, 5-48. Column 1 is neutral (100% activity). Buffer only was dispensed in columns 3 and 4 as no enzyme negative controls. The plates were covered with metal lids with gas-exchange holes. 2; Compounds were pin transferred via a Kalypsys Pin Tool (Wako USA) in column 5-48. Control compound was transferred in column 2, titration of nordihydroguaiaretic acid (NDGA, Sigma-Aldrich, N5023) with top concentration of 20 mM in DMSO then 1:3 dilution in duplicate. Dilution factor of 23 nL into 4 uL final assay volume. 3; Covered assay plates were incubated for 15 min at room temperature. 4; Substrate was added to start the reaction; 40 uM arachidonic acid (Sigma-Aldrich, St. Louis, MO) was dispensed throughout the plate. 6; Chromogenic detection reagent solution (divalent iron/xylenol orange, Fe-XO) was added to each well: 200 uM xylenol orange, 300 uM ferrous ammonium sulfate prepared freshly in 50 mM sulfuric acid. 8, 9; Two absorbance readouts were obtained at 405 nm and at 573 nm using a ViewLux high-throughput CCD plate imager (Perkin-Elmer). The 573 to 405 (Read 2 / Read 1) absorbance ratio was used to compute reaction progress.
A general note: Quantitative high-throughput screening tests each substance at several concentrations.
With `Fc1ccccc1-c1n[nH]c2c1CN(Cc1cccc3c1OCO3)CC2`, the Potency entry is “inactive”.
`COc1cc(C2CC(=O)N3CN(Cc4ccccc4)CSC3=C2C#N)ccc1OCc1ccccc1` (stereo unspecified): the Potency was 14.1 µM (active).
Turning to `Cc1nc(-c2cccnc2)sc1CCNS(=O)(=O)c1cccs1`, the Potency result was “inactive”.
Turning to `C=CCNC(=O)CSc1nc(-c2ccccc2)c(-c2ccccc2)o1`, the Potency result is “inactive”.
In the case of `Cc1ccc(-n2c(=O)c3cccnc3n2CC(=O)Nc2ccc(F)cc2F)cc1C`, the Potency entry is “inactive”.
For `N#Cc1ccccc1COC(=O)c1ccc(Br)cc1`, the Potency result is “inactive”.
For the compound `Cc1ccccc1CN(CC1CCCO1)C(=O)c1cccc(CCC(C)(C)O)c1` (stereo unspecified), the Potency result is “inactive”.
As for `O=C(CSc1nc(CN2CCOCC2)nc2ccccc12)N1CCN(Cc2ccccc2)CC1`, the Potency entry is “inactive”.
In the case of `CCCOc1c(OC)cccc1C1CC(=O)Nc2c1c(C)nn2-c1ccc(OC)nn1` (stereo unspecified), the Potency result was “inactive”.
For the compound `CCOC(=O)c1nc2ccccc2nc1NCc1ccc(C)cc1`, the Potency entry was “inactive”.
With `Fc1ccc(N/N=C/c2ccc(-c3ccccc3)cc2)c(F)c1`, the Potency is 2.24 µM (active).
As for `CC(C)=CCc1ccc(O)c(=O)cc1C(C)C`, the Potency was 25.1 µM (active).
Then `CCOC(=O)CN1C(=O)C(O)(CC(=O)c2cccnc2)c2ccccc21` (stereo unspecified), with “inactive”; and `Cc1ccc(-c2cn(CCC(N)=O)c(=O)cn2)cc1`, with “inactive”; and `CC(C)c1ccc(NC(=O)c2ccc3c(Cl)c4c(nc3c2)CCCC4)cc1`, with “inactive”.
For the compound `CCOc1ccc(S(=O)(=O)N2CCC(C(=O)NCc3ccccn3)CC2)cc1Cl`, the Potency result is “inactive”.
Turning to `O=C(Nc1cccc(Cl)c1)c1csnn1`, the Potency result was “inactive”.
Regarding `Cc1ccc(-c2noc([C@@H]3Cc4nc[nH]c4CN3C(=O)Nc3ccccc3)n2)cc1`, the Potency entry is “inactive”.
Regarding `Cc1ccc(NC(=O)CCc2nc(C(C)(C)C)no2)nc1`, the Potency entry was “inactive”.
As for `COc1ccc(/C(O)=C2\C(=O)C(=O)N(Cc3ccco3)C2c2ccc(OC)cc2OC)cc1` (stereo unspecified), the Potency was 14.1 µM (active).
`COc1ccc(-c2nc(CSCC(=O)N(C)c3ccccc3)co2)cc1`: the Potency entry is “inactive”.
Then `CN(CCOc1ccccc1)C(=O)c1cc(-c2ccco2)nc2ccccc12`, with 31.6 µM (active); and `CCOC(=O)Cn1c2c(c(-c3ccccc3OC)cc1=O)CCCC2`, with “inactive”.
`COC(=O)C(NC(C)=O)(Nc1nc2c(s1)CCCC2)C(F)(F)F` (stereo unspecified): the Potency was 17.8 µM (active).
The result for `O=c1cc(-c2ccccc2)n2c(SCc3ccccc3)nnc2[nH]1` reads “inactive”; that for `Cc1cc(C)cc(S(=O)(=O)n2cc3c(=O)n(C)c(=O)n(C)c3n2)c1`, “inactive”; that for `Cc1cccc(CN2CCN(C3CN(Cc4cn(Cc5cc(C)cc(C)c5)nn4)S(=O)(=O)C3)CC2)c1` (stereo unspecified), “inactive”.
On to `CCOc1cc2cc(C(=O)c3cc(C)ccc3O)cnc2cc1OCC`, for which the Potency entry was “inactive”.
The result for `Cc1ccc(C(=O)N2CCC(c3n[nH]c(=O)n3Cc3ccc(F)cc3)CC2)cc1` reads “inactive”; that for `CCc1ccc(NC(=O)N2CCCC(Cn3cnc4cccnc43)C2)cc1` (stereo unspecified), “inactive”; that for `O=C(CCc1c[nH]c2ccccc12)NCCc1cccnc1`, “inactive”.
The result for `O=C(CCN1CCCCC1)Nc1ccc(F)c(F)c1` reads “inactive”.
Then `COc1ccc(CCC(=O)N2CCCCCCNC(=O)[C@@H]3CCCC[C@@H]32)cc1`, with “inactive”; and `CSc1ccc(/C=N/Nc2c(Cl)cc(Cl)cc2Cl)cc1`, with 4.47 µM (active); and `CCn1nc(C)cc1-c1nn2c(-c3cccc(Cl)c3Cl)nnc2s1`, with “inactive”.
With `Cc1nn(Cc2cccc(F)c2)c(C)c1NS(=O)(=O)c1c(C)nn(C)c1C`, the Potency result is “inactive”.
The result for `Cc1ccc2cccc(NC(=O)c3ccccc3C)c2n1` reads “inactive”; that for `Cn1c(C(=O)NCCNC(=O)c2cccc(F)c2)cc2ccccc21`, “inactive”; that for `CCN(CC)C(=O)[C@@H]1CCC[C@@H](NS(C)(=O)=O)CN(C)C(=O)C1`, “inactive”.
`CCC1c2nccn2CCCN1C(=O)c1ccc(Cn2cncn2)o1` (stereo unspecified): the Potency entry was “inactive”.
As to `CC(=O)N1CCN(C(C(=O)O)c2cn(CCC(=O)O)c3cc(Br)ccc23)CC1` (stereo unspecified), the Potency result is “inactive”.
Then `O=[N+]([O-])c1ccccc1N/N=C1\CCc2ccccc21`, with “inactive”; and `CC(C)C[C@@H]1N[C@H](C(=O)NCc2ccc(F)cc2)Cc2cn(C)c3cccc1c23`, with “inactive”.
`O=C(NC1CCCc2c1[nH]c1ccc(F)cc21)c1n[nH]c2c1CCCC2` (stereo unspecified): the Potency result was “inactive”.
Regarding `CN(C)[C@H]1CCCCN(C(=O)CC2CCN(Cc3ccccc3)CC2)C1`, the Potency entry is “inactive”.
Consider `Cc1noc(C)c1-c1cc(NCc2cccnc2)ncn1`, for which the Potency is 31.6 µM (active).
In the case of `Cc1nnc(SCC(=O)Nc2sc3c(c2C#N)CCCC3)n1CC(C)C`, the Potency result is “inactive”.
Consider `COC(=O)c1ccc2nc(-c3cccc(Br)c3)c(Cc3ccc(OC)cc3C)n2c1`, for which the Potency was 7.94 µM (active).
With `O=C(Nc1ccc(N2CCOCC2)c(Cl)c1)c1ccc2c3c(cccc13)CC2`, the Potency result is “inactive”.
Take `O=C1CC(NCc2ccoc2)CN1CCc1cccc(Cl)c1` (stereo unspecified): the Potency result was “inactive”.
Regarding `CCC(=O)N1N=C(c2ccc(OC)cc2)CC1c1cn(-c2ccccc2)nc1-c1cccs1` (stereo unspecified), the Potency result is “inactive”.
